Molecules are shown by their SMILES. Where “and” joins values, the source holds several entries; their conditions need not be identical. Equal entries are not always repeated. About 83,000 compounds went through this panel and 20% of them were active in at least one assay; those are over-represented in the sample as a whole.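 How to read the values: 0–100, growth inhibition (40 = 60% inhibited); 0, no net growth; -100 to 0, cell death (-40 = 40% of starting cells died; -100 = all dead).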 Calls of active or inactive are those of the source. Rule for the calls: active = growth percent below 10; inactive = the rest.

Holding throughout (assay): NCI-60 one-dose screen, 48 h (100 = growth as untreated, 0 = no growth, -100 = all killed)
Holding throughout (conditions): 10 µM unless noted

The test system of experiment [1] is RPMI-8226 leukemia.
The test system of experiment [2] is OVCAR-8 ovarian.
Experiment [3] has as its system OVCAR-5 ovarian.
Experiment [4] deals with OVCAR-4 ovarian.
The test system of experiment [5] is SK-OV-3 ovarian.
Experiment [6] deals with IGROV1 ovarian.
Experiment [7] has as its system OVCAR-3 ovarian.
Experiment [8] concerns HS 578T breast.
Experiment [9] deals with NCI/ADR-RES ovarian.
Experiment [10] deals with T-47D breast.
The test system of experiment [11] is BT-549 breast.
Experiment [12] deals with MDA-MB-435 melanoma.
In experiment [13] the test system is SW-620 colon.
Experiment [14] has as its system MCF7 breast.
Experiment [15] has as its system HCC-2998 colon.
In experiment [16] the test system is KM12 colon.
In experiment [17] the test system is SR leukemia.
Experiment [18] deals with HCT-116 colon.

For `CCN(CC)CCc1nc(-c2ccccc2)no1`, the growth in experiment [1] was 60.9% (inactive) and 98.7% (inactive); in experiment [2], 83.9% (inactive) and 94.4% (inactive); in experiment [3] it was 98.6% (inactive) and 114% (inactive); in [4], 76.7% (inactive) and 103% (inactive); in experiment [5] it was 98.2% (inactive) and 99.6% (inactive); in [6], 78.7% (inactive) and 112% (inactive). Moreover, the growth was 73.2% (inactive) and 112% (inactive) in experiment [7]; 98% (inactive) in experiment [8]; 89.8% (inactive) and 99.4% (inactive) in experiment [9]; 55.8% (inactive) and 81.1% (inactive) in [10]; 55.2% (inactive) and 103% (inactive) in experiment [11]; 90.1% (inactive) and 99.3% (inactive) in [12]. The growth in experiment [13] was 73.3% (inactive) and 114% (inactive); in experiment [14] it was 58.5% (inactive) and 96% (inactive); in [15], 113% (inactive) and 111% (inactive); in [16] it was 85% (inactive) and 111% (inactive).
In the case of `CC(=O)C(/C=N/C(N)=O)=C(/C)O`, the growth in experiment [17] is 96.9% (inactive); in experiment [2] it was 104% (inactive); in [3] it was 109% (inactive); in [4], 114% (inactive); in experiment [6], 114% (inactive); in experiment [7], 121% (inactive). In addition, the growth in [8] was 108% (inactive); in experiment [9] it was 99.4% (inactive); in [11], 101% (inactive); in [12], 103% (inactive); in experiment [13], 105% (inactive); in experiment [14], 106% (inactive). The growth was 105% (inactive) in [18], 106% (inactive) in [15] and 111% (inactive) in [16].
For `CCCCOc1cc(C(=O)NCCN(CC)CC)c2ccccc2n1`, the growth was 85.4% (inactive) and 93.6% (inactive) in [1]; 92.9% (inactive) and 81.8% (inactive) in experiment [2]; 91.4% (inactive) and 97.6% (inactive) in experiment [3]; 94.2% (inactive) and 101% (inactive) in [4]; 112% (inactive) and 92.8% (inactive) in [5]; 102% (inactive) and 111% (inactive) in [6]. Also, the growth in experiment [7] was 114% (inactive) and 101% (inactive); in [8], 92.3% (inactive) and 128% (inactive); in experiment [9], 92.2% (inactive) and 99.3% (inactive); in experiment [10] it was 82.9% (inactive) and 92.4% (inactive); in experiment [11] it was 93.4% (inactive) and 98.5% (inactive); in experiment [12], 88.9% (inactive) and 98.1% (inactive). Besides, the growth in [13] is 105% (inactive) and 97.7% (inactive); in [14], 93.3% (inactive) and 95% (inactive); in [18], 91% (inactive) and 105% (inactive); in experiment [15], 96% (inactive) and 92.2% (inactive); in experiment [16] it was 101% (inactive) and 110% (inactive).
`CCOC(=O)c1c(C)oc(C)c(C(=O)OCC)c1=O`: the growth in experiment [1] was 85.9% (inactive) and 94.5% (inactive); in experiment [2] it was 104% (inactive) and 102% (inactive); in [3], 114% (inactive); in experiment [4] it was 105% (inactive) and 94.6% (inactive); in [5], 97.8% (inactive) and 95.3% (inactive); in [6] it was 114% (inactive) and 94.7% (inactive). The growth in [7] is 105% (inactive) and 127% (inactive); in experiment [8], 109% (inactive); in [9] it was 108% (inactive); in experiment [10], 99.1% (inactive) and 87.7% (inactive); in experiment [11] it was 79.4% (inactive) and 100% (inactive); in experiment [12], 111% (inactive) and 108% (inactive). In addition, the growth was 104% (inactive) and 98.3% (inactive) in experiment [13]; 97.7% (inactive) and 97.4% (inactive) in [14]; 97% (inactive) and 97.3% (inactive) in experiment [18]; 102% (inactive) in [15]; 114% (inactive) and 117% (inactive) in [16].
Turning to `OCCN1CCN(CCO)CC1`, the growth is 100% (inactive) and 95.5% (inactive) in [1]; 101% (inactive) and 97.4% (inactive) in experiment [2]; 111% (inactive) and 91.2% (inactive) and 105% (inactive) in [3]; 124% (inactive) and 97.7% (inactive) in experiment [4]; 104% (inactive) and 106% (inactive) and 109% (inactive) in experiment [5]; 113% (inactive) and 90.8% (inactive) and 112% (inactive) in [6]. The growth in experiment [7] was 119% (inactive) and 108% (inactive) and 109% (inactive); in [8], 106% (inactive) and 98.7% (inactive) and 112% (inactive); in experiment [9] it was 100% (inactive) and 94% (inactive) and 120% (inactive); in experiment [10] it was 89.8% (inactive) and 86% (inactive) and 118% (inactive); in [11], 110% (inactive) and 89.5% (inactive) and 102% (inactive); in experiment [12], 113% (inactive) and 99.8% (inactive) and 115% (inactive). Moreover, the growth in experiment [13] was 99.5% (inactive) and 103% (inactive); in [14] it was 95.5% (inactive) and 95.1% (inactive) and 107% (inactive); in experiment [18] it was 104% (inactive) and 87.9% (inactive) and 98.8% (inactive); in experiment [16] it was 108% (inactive) and 96.8% (inactive) and 109% (inactive).
Regarding `COc1ccc2cc3[n+](cc2c1OC)CCc1cc2c(cc1-3)OCO2`, the growth is 60.4% (inactive) and 43.8% (inactive) in [1]; 44.8% (inactive) in experiment [2]; 70.5% (inactive) in experiment [3]; 47.8% (inactive) and 79.1% (inactive) in experiment [4]; 88.1% (inactive) and 104% (inactive) in [5]; 84.4% (inactive) and 74.8% (inactive) in experiment [6]. The growth in experiment [7] is 55.4% (inactive) and 54.2% (inactive); in experiment [8], 79.6% (inactive) and 73.5% (inactive); in [9], 99% (inactive) and 101% (inactive); in experiment [10] it was 38.2% (inactive) and 47.4% (inactive); in experiment [11] it was 28.8% (inactive) and 32.3% (inactive); in [12], 59% (inactive) and 66.2% (inactive). Moreover, the growth was 79.3% (inactive) and 92.3% (inactive) in experiment [13]; 61.9% (inactive) and 76.9% (inactive) in experiment [14]; 68.5% (inactive) and 89.6% (inactive) in experiment [18]; 40.7% (inactive) and 30.1% (inactive) in experiment [16].
As to `O=C(Nc1ccc([N+](=O)[O-])cc1Cl)c1cc(Cl)ccc1O`, the growth in [1] was -31.8% (active) and 1.92% (active); in [2] it was -20.6% (active) and 5.74% (active); in [3], 23.6% (inactive) and 41.7% (inactive); in experiment [4], 22.6% (inactive) and 17.4% (inactive); in [6], 14.4% (inactive); in experiment [7], -10.7% (active) and -2.45% (active). Besides, the growth was -6.4% (active) and -20.7% (active) in [8]; -26.7% (active) and -15.9% (active) in [9]; -7.5% (active) and 3.54% (active) in [10]; -35.7% (active) and -74.7% (active) in experiment [11]; 0.797% (active) and 1.64% (active) in [13]; -45.4% (active) and -78.2% (active) in experiment [18]. Moreover, the growth in experiment [16] was -58.1% (active) and -25.8% (active).
Turning to `CC(C)C1OC(N)=C(C#N)C1(C#N)C#N` (centres undefined), the growth in [14] was 12.9% [100 µM] (inactive) and 2.2% [100 µM] (active).
For `CN1CCN(C2CCN(C(=O)Nc3cc(Oc4ccc(NC(=O)C5(C(=O)Nc6ccc(F)cc6)CC5)c(F)c4)ccn3)CC2)CC1`, the growth in experiment [1] was -38.9% (active) and 105% (inactive); in [2], -55% (active) and 91.6% (inactive); in experiment [3], -10.9% (active) and 94.3% (inactive); in experiment [4], -5.41% (active) and 83.2% (inactive); in experiment [5] it was -51.1% (active) and 74.6% (inactive); in experiment [6], -58.6% (active) and 55.3% (inactive). Further, the growth is 2.87% (active) and 108% (inactive) in [7]; 56.7% (inactive) in experiment [8]; 13.3% (inactive) and 99.5% (inactive) in experiment [9]; -66.4% (active) and 83.7% (inactive) in experiment [10]; -14.2% (active) and 122% (inactive) in [13]; -42.1% (active) and 76% (inactive) in experiment [14]. Further, the growth in experiment [18] is -58.6% (active) and 69.1% (inactive); in [15] it was -66.8% (active) and 136% (inactive); in [16] it was -46% (active) and 30.4% (inactive).
For `COc1cc2c(c(OC)c1OC)-c1ccc(OC)c(=O)cc1[C@@H](NC(C)=O)CC2`, the growth in experiment [2] is 10.3% (inactive) and 14.4% (inactive); in [3] it was 47.5% (inactive) and 20.8% (inactive) and 31.2% (inactive); in [4], 48.4% (inactive) and 57.7% (inactive) and 56.4% (inactive); in experiment [6], 16.5% (inactive) and 15.3% (inactive); in experiment [7] it was -57.4% (active) and -0.335% (active) and -49% (active); in experiment [8], 42.6% (inactive) and -0.967% (active) and 55.1% (inactive). In addition, the growth was 0.46% (active) and 8.85% (active) and -20.9% (active) in experiment [9]; 69.8% (inactive) and 49.2% (inactive) and 70.5% (inactive) in experiment [10]; 4.27% (active) and -10% (active) and -7.06% (active) in experiment [11]; -49.9% (active) and -0.781% (active) and -50.8% (active) in experiment [12]; 23.7% (inactive) and 18.3% (inactive) and 26.4% (inactive) in experiment [13]; 15.1% (inactive) and 15.6% (inactive) and 11.7% (inactive) in experiment [14]. Moreover, the growth in [18] was 1.53% (active) and 0.462% (active) and 0.179% (active); in experiment [15], 3.25% (active) and 13.4% (inactive) and -59% (active); in experiment [16], -6.61% (active) and 2.96% (active) and -29.9% (active).
Turning to `Clc1ccc(NC(Nc2ccc(Cl)cc2)C(Cl)(Cl)Cl)cc1`, the growth was 93.6% (inactive) and 107% (inactive) in experiment [2]; 79.9% (inactive) and 100% (inactive) in experiment [3]; 82.4% (inactive) and 118% (inactive) in experiment [4]; 75.3% (inactive) and 103% (inactive) in experiment [6]; 89% (inactive) and 102% (inactive) in experiment [7]; 109% (inactive) in [8]. Also, the growth was 61.5% (inactive) and 99.4% (inactive) in experiment [9]; 67.7% (inactive) and 82.8% (inactive) in experiment [10]; 69.3% (inactive) and 85.8% (inactive) in [11]; 62.9% (inactive) and 97.7% (inactive) in experiment [12]; 69% (inactive) and 98% (inactive) in experiment [13]; 88.9% (inactive) and 92.1% (inactive) in experiment [14]. Further, the growth in experiment [15] is 80.6% (inactive) and 92.4% (inactive); in experiment [16] it was 48.6% (inactive) and 84.9% (inactive).
As for `CC(C)Oc1ccc2cc(-c3nn(CC4CCNCC4)c4ncnc(N)c34)ccc2c1`, the growth is 46.6% (inactive) and -53.2% (active) in experiment [1]; 90.8% (inactive) and 38.9% (inactive) in experiment [2]; 80.1% (inactive) and 40.2% (inactive) in experiment [3]; 100% (inactive) and 30.9% (inactive) in experiment [4]; 75.8% (inactive) and 13.3% (inactive) in [5]; 92.1% (inactive) and 42.4% (inactive) in [6]. Moreover, the growth in experiment [7] is 92.2% (inactive) and 33.9% (inactive); in experiment [8] it was 75.7% (inactive) and -8.78% (active); in [9] it was 94.7% (inactive) and 64.2% (inactive); in experiment [10], 77.8% (inactive) and -8.43% (active); in experiment [11] it was 73.2% (inactive) and -5.14% (active); in experiment [13], 91.7% (inactive) and 1.44% (active). The growth in experiment [14] was 83.6% (inactive) and 15.2% (inactive); in experiment [16], 86.4% (inactive) and 22.4% (inactive).
